Screening results (PubChem BioAssay)
The list is a sample of the results.
aSyn UTR act: Activators via SNCA 5'UTR binding, MLPCN | alpha-synuclein 5'UTR reporter, activators screen | activity score, % (tested at 7.5 µM), hits read low | hit rate 7.1% among 300,000 | AID 1814, 2009; in the data active = activity score below about -60%
Numbers without * were called inactive.

SMILES	aSyn UTR act
CCN(CC)CCCN(C(=O)c1cccs1)c1nc(-c2ccc(OC)cc2)cs1	-101.5*
C(=N\Nc1ccccc1)/c1ccc(N2CCOCC2)cc1	-153.7*
O=c1[nH]n(Cc2ccccc2)c(=O)c2ccccc12	-68.0*
CC1CCC(=C(C#N)c2nc(-c3cc4ccccc4oc3=O)cs2)CC1 (stereo unspecified)	-258.5*
Cn1ncc(Oc2ccc([N+](=O)[O-])cc2)c(Cl)c1=O	-65.8*
O=C(Nc1cccnc1)c1noc2c1CCCC2	-115.3*
CN=c1scc(-c2ccccc2F)n1/N=C/c1ccc[nH]1	83.1
S=C(c1ccc(-c2ccc(Br)cc2)o1)N1CCCCC1	-201.4*
Nc1nc(SCc2ccccc2)ns1	-88.8*
CCCCC(=O)Nc1sc2c(c1C(N)=O)CCC2	-85.2*
Cc1sc(NC(=S)NC(=O)C(C)(C)C)c(C(N)=O)c1C	-67.5*
O=C(Nc1ccc(-c2nc3ccccc3s2)cc1)C1=COCCO1	94.2
CCC1CCCCN1CCCNC(=O)c1ccc2nc(N3CCC(C)CC3)sc2c1 (stereo unspecified)	-291.8*
CCOc1ccc2nc(SCC(=O)NC3CC3)sc2c1	-68.0*
O=C(N/N=C/c1ccccc1)c1[nH]ncc1Br	-118.2*
O=C(O)c1cccc(Nc2ncnc3c2cnn3-c2ccccc2)c1	-100.9*
CCc1sc(C(=O)Nc2ncccc2C)cc1C	-66.6*
O=C(Nc1ccccc1)c1ccc(OC(=O)c2ccccc2)cc1	-62.8*
NC(=O)c1ccccc1-c1nc(-c2ccccc2)no1	-82.2*
Cc1ccc(O)c(/C=N/NC(=O)c2[nH]ncc2Br)c1	-112.8*
Cc1ccc(C(=O)NC2=NCCS2)cc1Cl	-109.8*
O=C(NCc1ccccc1)c1cccc(COc2ccccc2Cl)c1	-87.1*
COc1ccc(C(=O)Nc2cc(OC)nc(OC)n2)cc1	-125.4*
CC(=O)c1ccc(OCc2ccccc2)c(C)c1O	-107.7*
COc1ccccc1NC(=O)c1coc(=O)c(Br)c1	-63.2*
SMILES	aSyn UTR act
Cc1nc(NC(=O)Nc2ccc(Cl)cc2)sc1C	-164.4*
Cc1ccc2c(Cl)c(C(=O)NCCc3ccccc3)sc2c1	-165.8*
O=C(NC1CCCC1)c1cc(-c2ccc(Cl)cc2Cl)on1	-121.7*
Oc1ccc(-c2nccc(-c3cccs3)n2)cc1	-156.8*
O=C(CSc1nc2cc(Cl)ccc2o1)Nc1ccc(N2CCOCC2)cc1	-132.9*
CCC(=O)Nc1ccc(NC(=O)c2ccco2)cc1	-136.0*
Clc1ccc(-c2cc(COc3ccccc3)on2)cc1	-90.2*
Cc1onc(-c2ccccc2Cl)c1C(=O)Nc1nc2c(s1)CCCC2	-121.3*
CC(=O)Oc1cc(O)c2c(=O)c(OC(C)=O)c(-c3ccc(OC(C)=O)c(OC(C)=O)c3)oc2c1	-116.2*
Cc1ccc(C(=O)Nc2ccc(N3CCN(C)CC3)nc2)cc1	-63.4*
CN(Cc1ccc(F)cc1)C(=O)CCc1nnc(-c2ccccc2)o1	-90.5*
CCCn1cnc2c(sc3nc4c(cc32)CSC(C)(C)C4)c1=O	-104.6*
Cc1snc2sc(C(=O)c3ccc(F)cc3)c(N)c12	-95.7*
CC(=O)Nc1cccc(NC(=O)COc2ccccc2C)c1	-77.4*
O=C(N/N=C(\c1ccccc1)c1ccccn1)c1cccc([N+](=O)[O-])c1	99.0
O=C1S/C(=C\C=C\c2ccco2)C(=O)N1c1ccccc1	-216.6*
O=C(c1ccccc1)c1cnc(-c2ccccc2)s1	-99.0*
S=C(Nc1ccc2c(c1)OCO2)Nc1ccc2c(c1)OCO2	-107.3*
Cc1ccc(-c2cc(-c3ccc(C)cc3O)[nH]n2)cc1	-160.0*
CCCCCCn1cnc2c(oc3nc4c(cc32)CCCC4)c1=O	-108.2*
COc1cc2c(cc1OC)C(c1ccccc1)N(C(=O)c1cccc(S(C)(=O)=O)c1)CC2 (stereo unspecified)	-67.1*
Cc1ccc(NC(=O)c2ccc(CSc3nnc(C)s3)cc2)c(C)c1	-68.2*
Cc1ccc(/C(N)=N/OC(=O)CCCc2ccccc2)cc1	-68.0*
Oc1ccc(-c2csc(Nc3ccccn3)n2)c(O)c1	-133.9*
Cc1ccc(NC(=O)c2ccc(OC(=O)c3ccco3)cc2)cc1	-121.8*
SMILES	aSyn UTR act
C/C(=N\NC(=O)C1CCCN(S(=O)(=O)c2ccccc2)C1)c1ccccn1 (stereo unspecified)	66.7
CCCCC1CCC(c2nc(-c3cccnc3)no2)CC1 (stereo unspecified)	-91.5*
CSC(C(=O)c1cc2ccccc2o1)c1ccccc1 (stereo unspecified)	-88.2*
CCCCN1C(=O)C(=O)N(c2ccccc2)C1=S	-134.5*
COc1ccc(NC(=O)CN(C)C(=O)/C=C/c2ccc(S(=O)(=O)N3CCCCCC3)cc2)cc1	59.5
COc1ccc(C(=O)c2c(C(F)(F)F)oc3c2C(=O)c2ccccc2C3=O)cc1OC	111.2
Cc1ccc(-c2csc(NC(=O)c3ccc([N+](=O)[O-])o3)n2)cc1	-234.1*
O=C(N/N=C/c1ccccc1)c1n[nH]c2c1CCCC2	-87.5*
COc1ccc(-c2cn(CC3CCCCC3)nn2)cc1	-120.5*
Cn1c(CNc2ccc(Br)cc2)nc2ccccc21	-172.4*
Cc1ccc(C)c(NC(=O)c2ccccn2)c1	-72.1*
COc1ccc(NC(=O)OC(C)C)cc1	-69.5*
CCOC(=O)c1c(C)[nH]c(N=Nc2ccccc2)c1C	-142.8*
O=C(NC(=S)Nc1ccc2c(c1)OCCO2)c1ccc(F)cc1Cl	-136.2*
O=[N+]([O-])c1ccc2nc(-c3ccccc3)n(OCc3ccc(Cl)cc3)c2c1	-86.5*
N/C(=N\OC(=O)/C=C/c1ccccc1Cl)c1ccncc1	-126.1*
CCc1cc2c(=O)c(-c3nc4ccccc4[nH]3)coc2cc1OC(=O)N1CCOCC1	-75.3*
O=C(CSc1nc2ccccc2[nH]1)Nc1nc(-c2cccc(Br)c2)cs1	-85.3*
CCN1/C(=C/C(C)=C/c2sc3ccccc3[n+]2CC)Sc2ccccc21	99.7
Cc1cc(/C=C2\NC(=S)N(C)C2=O)ccc1N1CCCC1	-205.7*
Cc1ccc(OCc2nc(-c3ccccc3)no2)cc1	-121.5*
NC(=O)c1sc2nc(-c3cccnc3)ccc2c1N	-101.5*
CCOc1ccc(NC2=C(Cl)C(=O)N(Cc3ccccc3)C2=O)cc1	-119.1*
COc1ccc(N2C(=O)c3ccccc3C2O)cc1 (stereo unspecified)	-78.5*
O=c1c(Br)c(NCc2ccccc2)cnn1-c1ccc(F)cc1	-68.5*
SMILES	aSyn UTR act
Cc1ccc(CSCC(=O)Nc2ccccc2C(=O)O)cc1	-93.8*
C=CCn1c(Sc2ccccc2)nc2c1c(=O)[nH]c(=O)n2C	59.6
CCOC(=O)c1cc([N+](=O)[O-])sc1NC(=O)c1ccc(S(=O)(=O)N2CC3(C)CC2CC(C)(C)C3)cc1 (stereo unspecified)	54.5
CC1=NN(C(N)=S)C(=O)C1N=Nc1cccc(Cl)c1C (stereo unspecified)	-184.3*
Cc1[nH]n(-c2ccccc2)c(=O)c1N=Nc1c(O)cc(S(=O)(=O)N(C)C)c2ccccc12	70.7
COC(=O)c1ccc(/C(O)=C(\C#N)c2nc3ccccc3s2)cc1	-149.9*
COc1ccc(CNC(=O)Cn2cccc2C(=O)c2ccccc2)cc1	-68.8*
O=S(=O)(Nc1ccc2c(c1)OCCO2)c1cccs1	-90.6*
COc1ccc(-c2nnc(SCC(=O)Nc3ccccc3OC)o2)cc1	-145.3*
COc1cc(/C=N/Nc2nc3ccccc3s2)ccc1OC(=O)c1ccccc1F	-387.1*
CC(=O)c1ccc(NC(=O)c2cccs2)cc1	-88.4*
